Source: PubChem BioAssay AID1529 (NMMLSC, 2009)
In all, about 290,000 compounds went through this assay and about 4,200 (1.4%) were called active. The sample holds actives, similar compounds and a random draw of the others, so the mix is not that of the screen. A number with no mark means an inactive call.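 The calls were made as follows: active = binding response more than 3 SD above or below the average of its plate-row segment, actives on both sides; inconclusive = wells at one plate position flagged as instrument error; inactive = the rest.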

target: Mitogen-activated protein kinase kinase kinase 3 (Homo sapiens) (UniProt Q99759); assay: modulators of MEKK3-MEK5 PB1 binding, primary screen, biochemical, wildtype MEKK3, multiplex bead flow cytometry, Alexa488-MEK5 (AID 1529); details: bead-based flow cytometry, Alexa488-MEK5 binding to MEKK3; at 10 µM; actives lie on both sides; 0 = blocked by unlabeled MEK5, 100 = vehicle;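 also: Alexa488 bead fluorescence after subtracting the streptavidin-only scavenger bead signal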
Sequence (Q99759 whole entry, looked up): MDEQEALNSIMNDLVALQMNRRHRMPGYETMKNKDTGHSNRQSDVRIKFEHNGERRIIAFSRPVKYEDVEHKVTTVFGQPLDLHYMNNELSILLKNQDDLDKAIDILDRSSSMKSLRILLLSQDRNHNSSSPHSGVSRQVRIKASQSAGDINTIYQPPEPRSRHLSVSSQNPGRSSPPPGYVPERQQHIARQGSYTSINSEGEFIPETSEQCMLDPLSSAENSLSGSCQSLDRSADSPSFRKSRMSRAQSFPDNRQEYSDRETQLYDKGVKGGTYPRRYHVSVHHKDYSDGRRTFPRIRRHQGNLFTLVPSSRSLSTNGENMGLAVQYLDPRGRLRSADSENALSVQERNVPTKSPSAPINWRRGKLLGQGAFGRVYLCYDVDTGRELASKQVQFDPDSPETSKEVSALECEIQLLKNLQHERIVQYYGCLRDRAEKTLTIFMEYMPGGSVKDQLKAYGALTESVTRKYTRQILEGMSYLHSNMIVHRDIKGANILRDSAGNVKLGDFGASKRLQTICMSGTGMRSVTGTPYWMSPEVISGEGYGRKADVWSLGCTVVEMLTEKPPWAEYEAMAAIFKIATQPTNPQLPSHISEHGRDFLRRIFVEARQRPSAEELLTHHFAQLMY

Structure (SMILES)	binding response (% of control)
CC(C)CC(=O)NC(=S)Nc1ccc(F)cc1F	117%
CC1CN(C(=O)c2cc(COc3c(F)cccc3F)on2)CCN1C (stereo not given)	100%
C=CCN(CC=C)S(=O)(=O)c1ccc(C(=O)Nc2sc3c(c2C(N)=O)CCCCC3)cc1	66% [inhibitor] (active)
CC(C)(C)NC(=O)Cn1cnc2cc([N+](=O)[O-])ccc2c1=O	95%
NC(=S)N/N=C/c1coc2cc(Cl)ccc2c1=O	92%
COC(=O)C1(C)NC(c2ccccc2OC)C2C(=O)N(c3ccccc3)C(=O)C21 (stereo not given)	104%
C[C@H]1CC[C@]2(O[C@@H](CCO)C[C@@H](O)[C@@H]2O)O1	96%
CCOC(=O)CNC(=O)CSc1ncccc1-c1nc2ccccc2[nH]1	108%
COc1ccc(C(=O)CSc2nnc(COc3ccccc3)n2Cc2ccco2)cc1	102%
COC(=O)c1ccccc1NC(=O)C1(S(=O)(=O)c2ccc(Cl)cc2)CC1	102%
CCOc1ccc(N(CC(=O)Nc2ccccc2F)S(=O)(=O)c2c(C)[nH]c(=O)[nH]c2=O)cc1	101%
COc1ccccc1CC(=O)Nc1ccc(F)cc1F	106%
COc1ccc(NCCc2ccccn2)cc1	108%
Cc1ccc(NC(=O)CN2CCC(C(N)=O)CC2)cc1[N+](=O)[O-]	98%
CCNC(=O)Nc1ccc(S(=O)(=O)Nc2cnc(C)nc2C)cc1	101%
COC(=O)c1cc(NC(=O)c2cccnc2)ccc1N1CCOCC1	102%
COc1cccc(/C(C)=N/Nc2ncc(Cl)cc2Cl)c1	135% (active)
Cn1ccnc1-c1nnn(-c2ccc(F)cc2)n1	95%
Cc1ccc2oc(C(=O)N3CCN(C)C[C@@H]3C(C)C)c(C)c2c1	102%
Cc1cc(C)cc(C(=O)NC(=S)Nc2ccc3[nH]c(=O)[nH]c3c2)c1	105%
Cc1nn(-c2ccccc2)c(Cl)c1C(=O)Nc1ccccc1	98%
CCOC(=O)c1cc(-c2nnc(-c3cc(OC)c(OC)c(OC)c3)o2)c(C)nc1C	100%
COC(C[C@@H]1O[C@@H]1C(=O)[C@@H](C)OCc1ccccc1)OC	102%
CCc1ccc(C(=O)COC(=O)c2ccco2)cc1	103%

Structure (SMILES)	binding response (% of control)
COc1cc(NC(=O)CN2C(=O)NC(C)(c3ccc(OC(F)F)cc3)C2=O)cc(OC)c1OC (stereo not given)	100%
COc1cccc(CC2(CO)CCCN(Cc3ccc(OC(F)F)cc3)C2)c1 (stereo not given)	109%
Nc1ccccc1Sc1ccc(C(F)(F)F)cc1[N+](=O)[O-]	107%
O=C(Nc1ccccc1)/C(=C/c1ccc([N+](=O)[O-])cc1)NC(=O)c1ccccc1	111%
CO/N=C(\N)c1ccc([N+](=O)[O-])cc1	98%
O=C(/C=C/c1ccco1)NC(=S)Nc1ccccc1Br	102%
O=C1C=CC(=O)N1c1ccc(N2CCCCC2)cc1	49% [inhibitor] (active)
CCCc1nc2c(c(=O)c3ccccc3n2C)c(=O)n1-c1cc(C)cc(C)c1	101%
C=C1CCN([C@@H](Cc2ccccc2)C(=O)N2CCOCC2)S(=O)(=O)c2ccccc21	105%
OCCNc1nc(Nc2ccc(Cl)c(Cl)c2)nc2ccccc12	111%
O=C(CNC(=O)C(c1ccccc1)c1ccccc1)N/N=C\c1ccc2c(c1)OCO2	104%
CN(C)c1ccc(NC(=O)CN2C3CCCC2CC(NC(=O)c2ccccc2)C3)cc1 (stereo not given)	104%
COc1cc(C2C3=C(CCCC3=O)OC3=C2C(=O)CCC3)ccc1OCC(=O)Nc1ccccc1	100%
Cc1ccc(S(=O)(=O)N2CCC3(CC2)OCCO3)c(C)c1	101%
CC(C)(C)C(=O)Nc1ccc(-c2cn3cccnc3n2)cc1	107%
CC(=O)Nc1ccc(C(=O)Nc2nc(-c3cc(C)n(Cc4ccccc4)c3C)cs2)cc1	131% (active)
CC1(C)OC(=O)N2CCc3ccccc3C21C (stereo not given)	129% (active)
COc1ccc(C(CNC(=O)COc2ccccc2OC)N2CCCCC2)cc1 (stereo not given)	100%
O=S(=O)(c1cccc(Cn2nnc(-c3ccc(F)cc3)n2)c1)N1CCOCC1	103%
COc1cccc(/C=N\NC(=O)C2=NNC(=O)C2C)c1O (stereo not given)	128% (active)
CCCCCC(O)(CCN1CCCCC1)c1ccccc1 (stereo not given)	104%
Cc1ccc(S(=O)(=O)/N=S(\C)C(C)C)cc1 (stereo not given)	2% [inhibitor] (active)
CC(=O)c1ccc(NC(=S)NC(=O)CC(C)C)cc1	104%
Cc1ccc2nc(Nc3ncc4c(n3)CC(C)(C)CC4=O)nc(C)c2c1	102%

Structure (SMILES)	binding response (% of control)
COc1ccccc1N1CCN(C(=O)c2ccc(S(=O)(=O)N3CCCCC3)cc2)CC1	102%
C=CCC1(C(=O)N(C)Cc2ccccc2)CCN(C(=O)OC(C)(C)C)CC1	97%
O=C(O)C1CCN(c2ccc([N+](=O)[O-])cc2[N+](=O)[O-])CC1	49% [inhibitor] (active)
O=C(CCCCCn1c(=S)[nH]c2ccsc2c1=O)NC1CCCCC1	102%
C=CCn1c(C(C)NC(=O)CC)nc2ccccc21 (stereo not given)	94%
CC1(C)C=Cc2c(ccc3c2OC[C@@H](c2ccc(O)cc2O)C3)O1	108%
COC(=O)c1cccc(N(C(=O)CNC(=O)c2cccs2)C(C(=O)NCC2CCCO2)c2ccc(OC)c(OC)c2)c1 (stereo not given)	100%
COC(=O)c1nc2n(n1)C(c1ccc([N+](=O)[O-])cc1)C(C(=O)Nc1ccc(Cl)cc1)=C(C)N2 (stereo not given)	139% (active)
C/C(=N\Nc1ncc(Cl)cc1Cl)c1cccs1	103%
COc1ccc(S(=O)(=O)Nc2ccc3oc(C)c(C(C)=O)c3c2)cc1	122% (active)
CCCN(CCC)c1nc2c(C)cccn2c(=O)c1/C=C1/SC(=S)N(Cc2ccco2)C1=O	32% [inhibitor] (active)
Cc1cc(=O)oc2cc(OCC(=O)N3CCN(c4ccc(F)cc4)CC3)c(Cl)cc12	101%
COCCN1C=C2C(=O)C(C)(OC(=O)C3CCCC3)C(=O)C=C2C=C1c1ccsc1 (stereo not given)	133% (active)
COc1ccc(Cc2nc3ccc(C(=O)N4CCC(N(C)C)C4)cc3o2)cc1 (stereo not given)	97%
CN1CCC(CN)(N2CCN(c3ccccc3)CC2)CC1	106%
CCc1ccc(NC(=O)COC(=O)c2cccs2)cc1	101%
Cc1nc2ccc(S(=O)(=O)NC(C(=O)N3CCCCCC3)C(C)C)cc2s1 (stereo not given)	105%
Cn1c2ccccc2c(=O)c2c(=O)n(Cc3ccco3)c(COc3ccccc3)nc21	130% (active)
O=C(Cc1c(F)cccc1Cl)N1CCN(C(=O)c2ccco2)CC1	103%
Cc1cccc(Nc2nc(NCCO)nc(N3CCCC3)n2)c1	106%
COCCNC(=O)CCCn1c(=O)c2ccccc2n(Cc2cccc([N+](=O)[O-])c2)c1=O	101%
CCc1nn(CCCC(=O)Nc2ccc(C)cc2C)c(=O)c2cc3occc3n12	99%
COc1ccc(C(=O)OCC(=O)Nc2cccc(C(C)=O)c2)cc1OC	100%
C#CCOCCOCCOCCNc1nc(N2CCN(C(=O)C([C@@H](C)CC)n3cc(C(N)COC(=O)C(F)(F)F)nn3)CC2)nc(N2CCN(C(=O)[C@H](Cc3ccc(O)cc3)n3cc(C(N)[C@H](C)CC)nn3)CC2)n1 (stereo not given in full)	104%

Structure (SMILES)	binding response (% of control)
Cc1ccc(-c2nc(-c3ccncc3)no2)c(C)c1	102%
C=CC1=C(C(=O)O)N2C(=O)[C@@H](NC(=O)/C(=N/OCC(=O)O)c3csc(N)n3)[C@H]2SC1	97%
O=C(c1ccc(Br)o1)N(c1ccccn1)C1CCCCC1	131% (active)
CC1CCN(C2=NC(=O)/C(=C/c3ccc(O)cc3)S2)CC1	100%
O=C(CN(C(=O)c1csnn1)c1ccc(Br)cc1)NC1CCCC1	101%
Cc1ccc(N2C(=O)CC(N3CCSCC3)C2=O)c(C)c1 (stereo not given)	55% [inhibitor] (active)
c1ccc(-c2cc(N3CCCCC3)c3ccccc3n2)cc1	100%
CCOC(=O)N1CCN(C(=O)Cn2cnc3ccccc3c2=O)CC1	99%
O=C(O)c1ccc(NC(=O)c2ccc(COc3ccc(Cl)cc3)o2)cc1	103%
CCOc1ccccc1NC(=O)COc1ccc(S(=O)(=O)N2CCCC2)cc1	98%
COc1ccc(CNC(=O)c2nnn(CC(=O)Nc3cc(C)cc(C)c3)c2N)cc1	100%
CC(C)C(=O)N1c2ccccc2NC2=C(C(=O)CCC2)C1c1ccc(N(C)C)cc1 (stereo not given)	129% (active)
CCOc1ccc(NC(=O)Nc2ccc(N(C)C(C)=O)cc2)cc1	101%
Cc1ccc(-c2nnc(CN3CCN(C)CC3)o2)cc1	112%
COc1cc(-c2nnc(Cn3cc(C(F)(F)F)ccc3=O)o2)cc(OC)c1OC	2% [inhibitor] (active)
O=C(NCc1cccc(Cl)c1)C1CCN(c2nnc(N3CCCC3=O)s2)CC1	96%
Cc1cccc(OCCC(=O)Nc2ccccc2C(N)=O)c1	104%
CCOC(=O)CN(C)S(=O)(=O)c1ccc(-c2cc(C(=O)OC)sc2C(F)(F)F)cc1	129% (active)
CCc1ccc2nc(Nc3ncc(C(C)=O)c(C)n3)nc(C)c2c1	49% [inhibitor] (active)
Cc1[nH][nH]c(=O)c1C(c1ccc(-c2ccc(Cl)cc2)o1)c1c(C)[nH][nH]c1=O	95%
COC(=O)CCCC1=CC2=CC(=O)C(C)(OC(=O)c3cccs3)C(=O)C2=CN1CC1CC1 (stereo not given)	93%
Cc1cccc(/C=N/NC(=O)CNc2cccc3ccccc23)n1	144% (active)
COC(=O)CCNC(=O)c1ccc2[nH]c(C)c(C)c2c1	102%
